Screening results: PubChem, National Center for Advancing Translational Sciences (NCATS)
Shown are actives, neighbours in structure and some others; about 2.8% of the full set was active somewhere.
ATXN2 expr inh: ATXN2 expression inhibition. Potency, µM (titrated, usually from 57 µM), inactives show at the top dose activity change, negative = inhibition, hits mostly inhibitors. HEK-293 ATXN2-luciferase reporter, luminescence, 24 h. AID 1745845. 360,000 compounds, 0.72% hits; note: potency is the fitted concentration of half-maximal effect; % is set by controls: 0 for no effect and ±100 for the full control effect; nearly all actives have a fitted effect of over 55% in size
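qHTS (up to 57 uM final) was run with 24 h compound exposure of reporter cells at 37 °C. Each well was multiplexed: SteadyGlo luminescence measured ATXN2-luciferase expression after a fluorogenic Gly-Phe-AFC viability readout (25 uM final).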
HepG2 tox: kills HepG2 cells in TGF-b inhibitor counter-screen; AID 588856; HepG2 CAGA-GFP viability, ATP luminescence, 18 h; Potency, µM (titrated, usually from 46.1 µM), for inactives: at the highest dose activity change, negative = cytotoxicity, usual class: cytotoxic; 410,000 compounds, 0.76% hits; note: potency is the fitted concentration of half-maximal effect
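HepG2 CAGA-GFP cells (1000/well, DMEM with 1% FBS) received compound, then TGF-beta at 500 pg/mL final, and were incubated 18 hours at 37 degrees C. Viability was read by CellTiter-Glo luminescence. Media-only wells were set as complete cell-killing and DMSO as no toxicity.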
CtBP-E1A blk: blocks the CtBP interaction with E1A; activity change, % (test concentration not listed); AlphaScreen GST-E1A/His-CtBP binding, 1536-well; active compounds read low; 340,000 compounds, 0.49% hits; in the data active = activity change below about -65%; inconclusive = mostly about -30% to -63%; note: % is set by controls: 0 for no effect and ±100 for the full control effect
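Homogeneous bead-based format: GST-tagged E1A captured on glutathione donor beads, His-tagged CtBP on nickel acceptor beads; compounds precede bead addition by 2 h at 37 °C.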
ATXN viability: viability counter-screen for ATXN expression inhibitors | S2 cells (HEK-293 line with an ATXN2-luciferase reporter) viability, CellTiter-Fluor protease fluorescence, 24 h | Potency, µM (highest dose often 56.7 µM), most hits filed as cytotoxic | 400,000 compounds, 0.49% hits | AID 651635; note: potency is the fitted concentration of half-maximal effect; nearly all actives have a fitted effect of over 40% in size
Six1-Eya2 inh: inhibitors of human Six1/Eya2 interaction | AlphaScreen GST-Six1/His-Eya2 binding, biochemical; active compounds read low | Q15475+O00167 | 360,000 compounds, 0.56% hits | AID 651725 | activity change, % (concentration not given with the values); in the data active = activity change below about -65%; inconclusive = mostly about -30% to -63%; note: % is set by controls: 0 for no effect and ±100 for the full control effect
Target sequence (O00167 whole entry, looked up): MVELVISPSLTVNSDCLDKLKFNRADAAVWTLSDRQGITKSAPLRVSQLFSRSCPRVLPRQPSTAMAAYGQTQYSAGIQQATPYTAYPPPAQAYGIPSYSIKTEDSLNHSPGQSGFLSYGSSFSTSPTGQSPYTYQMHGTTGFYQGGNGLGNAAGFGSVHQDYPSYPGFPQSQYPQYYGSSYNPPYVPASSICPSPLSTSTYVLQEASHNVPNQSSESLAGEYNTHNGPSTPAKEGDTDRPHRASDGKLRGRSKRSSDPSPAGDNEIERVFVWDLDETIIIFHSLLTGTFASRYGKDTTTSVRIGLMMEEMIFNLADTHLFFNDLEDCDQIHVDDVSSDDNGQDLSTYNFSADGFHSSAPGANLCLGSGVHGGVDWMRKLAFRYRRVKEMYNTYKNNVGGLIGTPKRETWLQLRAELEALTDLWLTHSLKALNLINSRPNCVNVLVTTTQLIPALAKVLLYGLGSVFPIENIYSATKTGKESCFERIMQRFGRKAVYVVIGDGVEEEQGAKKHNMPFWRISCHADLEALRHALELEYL
Target sequence (Q15475 whole entry, looked up): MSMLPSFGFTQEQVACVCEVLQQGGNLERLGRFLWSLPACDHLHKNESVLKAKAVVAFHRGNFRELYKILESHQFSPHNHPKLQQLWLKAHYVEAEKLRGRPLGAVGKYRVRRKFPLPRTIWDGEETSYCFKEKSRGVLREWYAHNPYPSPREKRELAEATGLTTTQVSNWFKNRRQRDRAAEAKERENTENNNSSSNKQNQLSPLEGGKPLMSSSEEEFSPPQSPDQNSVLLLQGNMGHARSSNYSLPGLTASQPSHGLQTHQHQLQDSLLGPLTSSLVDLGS
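AlphaScreen with GST-Six1 and His-Eya2 (5X mix: 250 nM and 500 nM), glutathione donor and nickel acceptor beads; buffer 50 mM Tris pH 8.0, 300 mM NaCl, 1 mM TCEP; 1 h at 37 C in the dark.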
TGFb SMAD3 inh: inhibitors of TGF-b signaling | 410,000 compounds, 1.2% hits | HepG2 CAGA-GFP TGF-b/SMAD3 reporter, GFP fluorescence, 18 h; TGF-beta stimulated, 500 pg/mL final | Potency, µM (titrated, usually from 46.1 µM), for inactives: top-dose activity, negative = inhibition, usual class: inhibitors | AID 588855; note: potency is the fitted concentration of half-maximal effect; % is set by controls: 0 for no effect and ±100 for the full control effect; nearly all actives have a fitted effect of over 65% in size
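Inhibition was scored as loss of TGF-beta-induced (500 pg/mL final, 18 hours, 37 degrees C) GFP in HEPG2 cells carrying a CAGA-GFP reporter, in DMEM with 1% FBS. Well GFP was summed per cell; Activity was normalised to unstimulated and stimulated DMSO wells, then concentration-response fitting.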
The depositor's hits bear a star; ! = not active in a repeat. Unless noted, calls come from the whole dose curve; as a rule, active = well fitted curve in the direction sought with a large enough effect; inconclusive = small, poorly fitted or top-dose-only effect, or another doubt; inactive = no such curve, though single readings can be large; an effect the other way counts as inactive or inconclusive.

For CCC1(C2CCN(C(=O)c3ccccc3C(C)=O)CC2)NC(=O)N(CCc2scnc2C)C1=O (configuration not stated) the results were ATXN viability inactive.
`Cc1ccc(C(=O)c2sc(Nc3ccc(F)cc3)nc2N)c(C)c1` gave ATXN2 expr inh inconclusive, HepG2 tox -75%, ATXN viability inactive and TGFb SMAD3 inh 13µM*.
CCN(CC)CCOC(=O)c1ccc(NC(=O)c2cc3c(s2)-c2ccccc2OC3)cc1 was read as ATXN2 expr inh inconclusive, HepG2 tox 10µM*, ATXN viability inactive and TGFb SMAD3 inh 11µM*.
Cc1ccc(NS(=O)(=O)c2cc(Br)cc3c2N(C(=O)C2CC2)CC3)cc1C was read as HepG2 tox -17% and TGFb SMAD3 inh inconclusive.
Screening COc1ccc(Cc2c(O)nc(SCC(=O)c3ccc(OC)cc3)[nH]c2=O)cc1 returned ATXN2 expr inh -18%, HepG2 tox -2%, ATXN viability inactive, Six1-Eya2 inh -86* and TGFb SMAD3 inh 7%.
For Oc1c(Br)cc(Br)c2cccnc12 the results were ATXN2 expr inh 22µM*!, HepG2 tox -54%, CtBP-E1A blk -78*, ATXN viability inconclusive, Six1-Eya2 inh -75* and TGFb SMAD3 inh inconclusive.
`Nc1ccc(N2CCCCC2)cc1N1CCCCC1` gave ATXN2 expr inh -4%, HepG2 tox -29%, CtBP-E1A blk inconclusive, ATXN viability inactive, Six1-Eya2 inh inconclusive and TGFb SMAD3 inh 10µM*.
For Cc1cccc(C2CC(c3ccccc3)=NN2c2ccc(S(N)(=O)=O)cc2)c1 (configuration not stated) the results were ATXN2 expr inh inconclusive, HepG2 tox 11µM*, CtBP-E1A blk 28, ATXN viability inactive, Six1-Eya2 inh 38 and TGFb SMAD3 inh inconclusive.
`CCCc1sc(N/N=C/c2ccccn2)nc1-c1ccc(F)cc1` gave ATXN2 expr inh 4µM*, HepG2 tox -106%, CtBP-E1A blk 6, ATXN viability 16µM*, Six1-Eya2 inh -28 and TGFb SMAD3 inh 11µM*.
Cc1ccc(-c2nc3s/c(=C\c4ccco4)c(=O)n3n2)cc1 was read as ATXN2 expr inh 8%, HepG2 tox -21%, CtBP-E1A blk 14, ATXN viability inactive, Six1-Eya2 inh -11 and TGFb SMAD3 inh 11%.
Screening CCN1CCN(CCCNC(=O)c2ccc3c(c2)sc2nc(-c4ccc(C)cc4)cn23)CC1 returned HepG2 tox -99% and TGFb SMAD3 inh -90%.
Screening Nc1ncnc(Sc2ncccn2)c1[N+](=O)[O-] returned ATXN2 expr inh inconclusive, HepG2 tox 11µM*, CtBP-E1A blk 5, ATXN viability 24µM*, Six1-Eya2 inh 8 and TGFb SMAD3 inh 10µM*.
For COc1ccc(C(=O)C(CCCCC(CN(C)C)C(=O)c2ccc(OC)cc2)CN(C)C)cc1 (configuration not stated) the results were ATXN2 expr inh -9%, HepG2 tox -29%, CtBP-E1A blk 3, Six1-Eya2 inh 2 and TGFb SMAD3 inh -2%.
For Nc1nc2ccccc2cc1C(=O)NCc1cccs1 the results were CtBP-E1A blk -14 and Six1-Eya2 inh 8.
O=C(Nc1cccc(-c2cn3cccnc3n2)c1)c1cc(Br)ccc1Cl was read as ATXN2 expr inh -16%, HepG2 tox -16%, ATXN viability inactive and TGFb SMAD3 inh 23%.
Screening CCOC(=O)/C(=C\c1ccc(Cl)cc1)c1nc2sc(C)c(C)c2c(=O)[nH]1 returned ATXN2 expr inh inconclusive, HepG2 tox 8.9µM*, CtBP-E1A blk 11, Six1-Eya2 inh 6 and TGFb SMAD3 inh inconclusive.
`O=C(NC(c1ccccc1)c1c(O)ccc2ccccc12)c1ccccc1Cl` (configuration not stated) gave ATXN2 expr inh inconclusive, HepG2 tox -77%, CtBP-E1A blk 0, ATXN viability inactive, Six1-Eya2 inh -9 and TGFb SMAD3 inh inconclusive.
`CSC1=C(C#N)C(c2ccccc2Cl)C2=C(N1)c1ccccc1C2=O` (configuration not stated) gave ATXN2 expr inh -18%, HepG2 tox 5%, CtBP-E1A blk 1, ATXN viability inconclusive, Six1-Eya2 inh -3 and TGFb SMAD3 inh 18%.
NC(=S)NN=C1CSSC1 was read as HepG2 tox 11µM*, CtBP-E1A blk -89*, ATXN viability inactive, Six1-Eya2 inh -94* and TGFb SMAD3 inh 10µM*.
`COC(=O)c1ccc(N2CCc3ccccc32)c([N+](=O)[O-])c1` gave ATXN2 expr inh -8%, HepG2 tox 1%, CtBP-E1A blk -29, ATXN viability inactive, Six1-Eya2 inh -70* and TGFb SMAD3 inh -3%.
COc1cc(-c2ccc(Cl)cn2)cc2c1OCCN(C(=O)c1ccccc1-n1cccn1)C2 was read as ATXN viability inactive.
For COc1ccc(-c2nc(SCC(=O)NC3CCCC3)c(-c3ccc(F)cc3)[nH]2)cc1 the results were HepG2 tox -35% and TGFb SMAD3 inh 11µM*.
COc1ccc([N+](=O)[O-])cc1NC(=S)NC(NC(=O)C(c1ccccc1)c1ccccc1)C(Cl)(Cl)Cl (configuration not stated) was read as ATXN2 expr inh 22µM*, HepG2 tox -29%, CtBP-E1A blk -7, ATXN viability inconclusive, Six1-Eya2 inh -8 and TGFb SMAD3 inh 4.5µM*.
Screening CCOC(=O)C(=O)CCc1ccccc1 returned ATXN2 expr inh 3% and ATXN viability inactive.
Screening COc1ccc(/C=C/C(=O)c2cc(F)ccc2OC(=O)c2ccc(OC)c(OC)c2)cc1OC returned HepG2 tox -30%, ATXN viability inactive, Six1-Eya2 inh 0 and TGFb SMAD3 inh 0%.
For CC(NC(=O)C1CCCN1S(=O)(=O)c1ccc2c(c1)n(C)c(=O)c(=O)n2C)c1ccccc1 (configuration not stated) the results were ATXN2 expr inh -1%, HepG2 tox -29%, CtBP-E1A blk 0, ATXN viability inactive, Six1-Eya2 inh 3 and TGFb SMAD3 inh -2%.
